Results reported in PubChem BioAssay (EPA / NIEHS).
Activity calls are given as the source filed them. How the source made its calls, unless noted: active means hit-call score of the fitted dose curve at least 0.9, where 1 is the maximum; inactive means score below 0.9.

Assays:
[1] = molecular target: Peroxisome proliferator-activated receptor gamma (Homo sapiens) (UniProt P37231); test: OT_PPARg_PPARgSRC1_1440: Odyssey Thera (OT) 24-hour Protein-Complementation Assay for Peroxisome Proliferator-activated Receptor Gamma/ SRC-1 Co-activator (AID 2283388; active means hit-call score of the fitted dose curve at least 0.9, where 1 is the maximum)
Chain of Peroxisome proliferator-activated receptor gamma (Homo sapiens) (P37231 whole entry, looked up, the tested form may be a part): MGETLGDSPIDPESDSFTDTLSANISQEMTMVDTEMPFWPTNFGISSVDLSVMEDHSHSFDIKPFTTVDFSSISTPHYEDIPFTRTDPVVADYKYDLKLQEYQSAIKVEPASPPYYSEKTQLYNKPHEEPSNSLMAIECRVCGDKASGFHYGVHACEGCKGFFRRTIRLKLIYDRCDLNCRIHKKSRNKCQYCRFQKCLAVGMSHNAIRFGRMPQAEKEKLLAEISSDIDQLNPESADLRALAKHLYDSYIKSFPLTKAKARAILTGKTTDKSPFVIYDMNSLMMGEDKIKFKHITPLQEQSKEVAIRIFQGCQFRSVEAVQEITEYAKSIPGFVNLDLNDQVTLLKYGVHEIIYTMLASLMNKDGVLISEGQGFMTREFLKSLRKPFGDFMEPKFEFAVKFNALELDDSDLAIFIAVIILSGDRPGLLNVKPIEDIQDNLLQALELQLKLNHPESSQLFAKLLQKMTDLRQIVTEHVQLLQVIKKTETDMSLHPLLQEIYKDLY
Procedure, shortened: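 HEK293T cells transiently transfected with PPARg and SRC-1 fused via (Gly4Ser)2 linker to split Venus YFP fragments (IFP1/IFP2) were dosed 24 h; fixed, Draq5-stained, imaged at 488/635 nm; nuclear/cytoplasmic fluorescence ratio scored versus DMSO baseline, gain-of-signal.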

[2] = CEETOX_H295R_11DCORT: CeeTox H295R High-throughput Steroidogenesis Assay for 11-Deoxycortisol (11DCORT) (AID 2283432); conditions: actives raise or lower the signal;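 on AC50: human adrenal H295R cells prestimulated with 10 µM forskolin for 48 h; 11-deoxycortisol secreted into the medium measured by LC-MS/MS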
Procedure, shortened: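 H295R cells; 10 uM forskolin prestim 48 h; compound in 0.1% DMSO 48 h; media extracted with MTBE; 11-deoxycortisol by LC-MS/MS, 7-point standard curve; gain/loss vs DMSO baseline; viability by MTT in same wells.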

[3] = CEETOX_H295R_OHPREG: CeeTox H295R High-throughput Steroidogenesis Assay for OH-Pregnenolone (OHPREG) (AID 2283434); conditions: actives raise or lower the signal
Procedure, shortened: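 Readout: HPLC-MS/MS of 17alpha-hydroxypregnenolone in medium after 48 h chemical exposure of H295R cells pretreated with forskolin. Values fitted bidirectionally relative to DMSO; chemicals reducing viability to 20–70% were retested after 10-fold dilution.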

[4] = CEETOX_H295R_OHPROG: CeeTox H295R High-throughput Steroidogenesis Assay for OH-Progesterone (OHPROG) (AID 2283435); conditions: actives raise or lower the signal;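 on AC50: human adrenal H295R cells primed 48 h with 10 µM forskolin; 17alpha-hydroxyprogesterone secreted into medium measured by HPLC-MS/MS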
Procedure, shortened: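 Steps: seed H295R cells and adhere overnight; stimulate with 10 uM forskolin for 48 h; replace with chemical-containing medium (0.1% DMSO) for 48 h; extract medium with MTBE; quantify 17alpha-hydroxyprogesterone by reverse-phase C18 HPLC-MS/MS against a 7-point curve.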

[5] = CEETOX_H295R_CORTISOL: CeeTox H295R High-throughput Steroidogenesis Assay for Cortisol (AID 2283438); conditions: actives raise or lower the signal
Procedure, shortened: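 Cortisol synthesis by H295R cells is measured 48 h after chemical dosing, following a 48 h stimulation with 10 uM forskolin. Hormone is extracted and quantified by HPLC-MS/MS, and activity is fitted bidirectionally against the DMSO control.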

[6] = CEETOX_H295R_DOC: CeeTox H295R High-throughput Steroidogenesis Assay for DOC (AID 2283439); conditions: actives raise or lower the signal
Procedure, shortened: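 Steps: seed H295R, adhere overnight; 10 uM forskolin 48 h; replace with chemical medium (0.1% DMSO) 48 h; collect medium, MTBE extraction, HPLC-MS/MS for DOC. Viability then checked by MTT; cytotoxic chemicals diluted until viability ≥70%.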

[7] = CEETOX_H295R_ESTRADIOL: CeeTox H295R High-throughput Steroidogenesis Assay for Estradiol (AID 2283440); conditions: actives raise or lower the signal;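 further: estradiol secreted into medium quantified by LC-MS/MS after dansyl derivatisation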
Procedure, shortened: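 H295R adrenocortical cells were prestimulated with 10 uM forskolin for 48 h, then exposed to test chemical in 0.1% DMSO for 48 h. Medium estradiol was extracted with MTBE, dansyl-derivatized and quantified by HPLC-MS/MS; bidirectional fit versus DMSO.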

[8] = CEETOX_H295R_ESTRONE: CeeTox H295R High-throughput Steroidogenesis Assay for Estrone (AID 2283441); conditions: actives raise or lower the signal;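 on AC50: human adrenal H295R cells prestimulated with forskolin for two days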
Procedure, shortened: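 Estrone secreted into medium quantified by LC-MS/MS after dansyl chloride derivatization, following 48 h chemical exposure (0.1% DMSO final) of forskolin-prestimulated (10 uM, 48 h) H295R cells; gain or loss fitted against DMSO; MTT viability in same wells.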

[9] = CEETOX_H295R_ANDR: CeeTox H295R High-throughput Steroidogenesis Assay for Androstenedione (ANDR) (AID 2283436); conditions: actives raise or lower the signal
Procedure, shortened: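 Steroidogenesis in H295R adrenal cells after 48 h dosing; androstenedione quantified by LC-MS/MS, with DMSO as negative control and baseline for bidirectional curve fitting.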

[10] = CEETOX_H295R_TESTO: CeeTox H295R High-throughput Steroidogenesis Assay for Testosterone (TESTO) (AID 2283457); conditions: actives raise or lower the signal
Procedure, shortened: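 H295R human adrenal cells in DMEM/F12 with ITS+ and Nu-Serum, exposed to chemicals for 48 h. Testosterone in medium measured by MTBE extraction, reverse-phase HPLC-MS/MS; bidirectional fit versus DMSO baseline. MTT viability checked in same wells.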

Measured: AC50

CCCCC(CC)COC(=O)c1ccc(N(C)C)cc1 (centres undefined)
active: [3] 6.35 µM | [4] 6.74 µM | [6] 6.74 µM
not listed: [9] | [10]
inactive: all other assays above

CCCCCCCCCc1ccc(OCCO)cc1
inactive: all assays above

OCCC(O)CO (centres undefined)
inactive: [2] | [3] | [4] | [5] | [6]

O=c1[nH]cccc1O
inactive: [5] | [7] | [8]
active: [2] 8.85 µM | [3] 6.71 µM | [4] 8.78 µM | [6] 5.07 µM

Nc1cccnc1N
inactive: [2] | [3] | [4] | [5] | [6]

CCCCCCCCCCCCC[N+](C)(C)Cc1ccccc1
active: [2] 0.287 µM | [3] 0.59 µM | [4] 0.509 µM | [9] 0.307 µM | [6] 0.337 µM
inactive: [1] | [5] | [7] | [8] | [10]

O=C(c1ccccc1)c1ccc(Cl)cc1
active: [4] 37.9 µM
not listed: [1] | [7] | [8]
inactive: all other assays above

CSc1ccc(O)cc1C
active: [9] 78 µM | [7] 28.2 µM | [8] 26.7 µM
not listed: [1]
inactive: all other assays above

Cc1cccc(C)n1
not listed: [1]
inactive: all other assays above

CC1CCCCC1
not listed: [1]
inactive: all other assays above
